Screens: PubChem, Broad Institute
Pf Dd2 inh – P. falciparum Dd2 growth inhibitors, primary screen, SYBR Green fluorescence, single dose replicates | 72 h; hits give low values | activity change, % at 10 µM | 94,000 tested, 2.3% active; in the data active = activity change below about -80%
C diff HTS – C. difficile growth inhibitors, primary screen, HTS; growth activity, negative = inhibition, % at 16 µg/mL (by protocol); Clostridium difficile clinical isolate growth, OD600, 24 h; hits give low values; 86,000 tested, 0.25% active; AID 1259249, 2017;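 active = mean growth activity at or below -80% and every replicate also at or below -80%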;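 note: 0% = DMSO wells and -100% = levofloxacin 16 µg/mL wells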
* = called active by the depositor. Only some compounds are listed: those with a hit (about 2.4% of all), similar ones and a draw of the others.

Screening CC(C)NC(=O)N(C)C[C@H]1Oc2ccc(NC(=O)NC3CCCCC3)cc2CC(=O)N([C@H](C)CO)C[C@@H]1C returned Pf Dd2 inh -5.2 and C diff HTS 3.1.
`CN(C)CC#Cc1cccc(-c2nc(C(=O)N[C@@H]3CCN(Cc4ccccc4)C3)cc3c2[C@H](CCO)N(S(=O)C(C)(C)C)C3)c1` (some centres not stated) gave Pf Dd2 inh -85.3* and C diff HTS 1.4.
`C[C@@H]1CN([C@@H](C)CO)C(=O)c2cc(NC(=O)NC3CCCCC3)ccc2O[C@@H](C)CCCCO[C@@H]1CN(C)C(=O)Nc1ccc2c(c1)OCO2` gave Pf Dd2 inh -73.6 and C diff HTS -3.7.
Screening O=C(C[C@@H]1C=C[C@@H](NC(=O)c2cccc(F)c2)[C@@H](CO)O1)Nc1nccs1 returned Pf Dd2 inh -13.1.
For C[C@@H]1CN([C@H](C)CO)C(=O)c2cccc(NS(=O)(=O)c3ccc(F)cc3)c2O[C@@H]1CN(C)C(=O)Nc1ccccc1 the results were Pf Dd2 inh -1.9 and C diff HTS -2.0.
For CCC(=O)N1CC(=O)N2[C@H](C1)[C@H](c1ccc(C#CC3CCCCC3)cc1)[C@@H]2CO the results were Pf Dd2 inh -15.3 and C diff HTS -14.9.
C[C@H]1CN([C@@H](C)CO)C(=O)Cc2cc(NC(=O)Nc3ccc(C(F)(F)F)cc3)ccc2O[C@@H]1CN(C)C(=O)Nc1ccc2c(c1)OCO2 was read as Pf Dd2 inh -92.5* and C diff HTS 3.5.
For C[C@H]1CN([C@@H](C)CO)C(=O)c2cc(C#CCc3ccccc3)cnc2O[C@H]1CN(C)C(=O)Cc1cccnc1 the results were Pf Dd2 inh -9.0 and C diff HTS 0.6.
Screening C[C@@H]1CN([C@@H](C)CO)C(=O)c2cccc(NC(=O)c3ccc(-c4nccs4)cc3)c2O[C@H]1CN(C)Cc1ccc(C(=O)Nc2ccccc2N)cc1 returned Pf Dd2 inh -93.0* and C diff HTS 1.1.
Cc1ccc(S(=O)(=O)N[C@@H]2CC[C@@H](CCNC(=O)Nc3ccc(Cl)cc3)O[C@H]2CO)cc1 was read as Pf Dd2 inh -30.6 and C diff HTS 3.2.
For COc1ccc2c3c(n(C)c2c1)[C@@H](CO)N(C(=O)C1CC1)CC31CN(C(=O)Nc2cccc(F)c2)C1 the results were Pf Dd2 inh -87.5* and C diff HTS -10.9.
`COc1ccc2c3c(n(C)c2c1)[C@@H](CO)N(C(=O)Cc1ccccn1)CC31CN(Cc2ccccn2)C1` gave Pf Dd2 inh -71.7 and C diff HTS 1.7.
N#C[C@@H]1[C@H](c2ccc(C3=CCCC3)cc2)[C@H](CO)N1C(=O)C1CCOCC1 was read as Pf Dd2 inh -0.3 and C diff HTS -5.3.
CN1c2ccc(C3=CCCCC3)cc2[C@H]2[C@H](CCN2C(=O)C2CC2)[C@@H]1CO was read as Pf Dd2 inh -88.5* and C diff HTS 26.0.
Screening C[C@@H]1CN([C@H](C)CO)C(=O)c2cc(C3=CCCC3)cnc2O[C@H]1CN(C)C(=O)C1CC1 returned Pf Dd2 inh 11.3.
COc1ccc(S(=O)(=O)Nc2ccc3c(c2)C(=O)N([C@H](C)CO)C[C@H](C)[C@H](CN(C)Cc2ccc(Cl)c(Cl)c2)OCCCC[C@H](C)O3)cc1 was read as Pf Dd2 inh -59.5 and C diff HTS 14.9.
Screening Cc1ccc(S(=O)(=O)N(C)C[C@H]2Oc3ccc(NC(=O)c4ccncc4)cc3C(=O)N([C@@H](C)CO)C[C@@H]2C)cc1 returned Pf Dd2 inh -87.8* and C diff HTS -3.2.
For O=C(C1CCCC1)N1CC[C@@H]2[C@H](CO)Nc3ccc(C4=CCCCC4)cc3[C@@H]21 the results were Pf Dd2 inh -83.4* and C diff HTS -0.6.
C[C@@H]1CN([C@H](C)CO)C(=O)Cc2cc(NC(=O)C3CCCCC3)ccc2O[C@@H]1CN(C)Cc1ccc(C(=O)Nc2ccccc2N)cc1 was read as Pf Dd2 inh -74.0 and C diff HTS 7.8.
For Cc1ccc(S(=O)(=O)N(C)C[C@H]2OCCCC[C@@H](C)Oc3ccc(NC(=O)c4ccccc4)cc3C(=O)N([C@H](C)CO)C[C@@H]2C)cc1 the results were Pf Dd2 inh -62.6.
`C[C@H](CO)N1C[C@H](C)[C@H](CN(C)Cc2ccc(Cl)c(Cl)c2)Oc2c(NC(=O)Nc3cccc4ccccc34)cccc2C1=O` gave Pf Dd2 inh -55.6 and C diff HTS -0.7.
C[C@H](CO)N1C[C@H](C)[C@H](CN(C)Cc2ccccc2)Oc2ccc(NS(=O)(=O)c3cn(C)cn3)cc2C1=O was read as Pf Dd2 inh 23.6 and C diff HTS -1.4.
Screening O=C(C[C@H]1CC[C@H](NS(=O)(=O)c2ccc(F)cc2)[C@H](CO)O1)NC1CCCCC1 returned Pf Dd2 inh 10.9 and C diff HTS 0.6.
